The values below come from PubChem BioAssay.

Unmarked numbers belong to inactive results. For some of these results: Measured potencies and affinities stand elsewhere. The source made the active and inactive calls. Unless noted, the rule behind the calls is not given here.

The nature of experiment [1]: antimalarial activity against Dd2 strain (AID 2302;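 active = growth inhibition above 50% at the single 2 µM test dose, taken to imply half-maximal potency below 2 µM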;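 note: 0% = DMSO untreated growth and 100% = chloroquine plus artemisinin killed control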). The note with it: P. falciparum Dd2 in RBCs, LDH growth readout, 72 h; at 2 µM; hits give high values.
Experiment [2] in a line: HepG2 cytotoxicity, primary screen, cytotoxicity control for P. falciparum antimalarial project, cell-based, ATP luminescence (AID 2303;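 active = inhibition above 50%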;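 note: 0% = DMSO wells and 100% = digitonin-killed cells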). The note with it: HepG2 viability, 24-48 h, at 10 µM, hits give high values.
In experiment [3] the target is L-lactate dehydrogenase (Plasmodium falciparum (isolate CDC / Honduras)) (UniProt Q27743). Kind of experiment: PfLDH activity inhibition – cell lysate, 3D7 strain, counter-screen for P. falciparum growth inhibition project (AID 2304).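 Note: 0% = vehicle and 100% = reference inhibitor.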 The note with it: P. falciparum 3D7 crude extract, LDH APAD/NBT absorbance; at 2 µM; hits give high values.
L-lactate dehydrogenase (Plasmodium falciparum (isolate CDC / Honduras)), sequence (Q27743 whole entry, looked up): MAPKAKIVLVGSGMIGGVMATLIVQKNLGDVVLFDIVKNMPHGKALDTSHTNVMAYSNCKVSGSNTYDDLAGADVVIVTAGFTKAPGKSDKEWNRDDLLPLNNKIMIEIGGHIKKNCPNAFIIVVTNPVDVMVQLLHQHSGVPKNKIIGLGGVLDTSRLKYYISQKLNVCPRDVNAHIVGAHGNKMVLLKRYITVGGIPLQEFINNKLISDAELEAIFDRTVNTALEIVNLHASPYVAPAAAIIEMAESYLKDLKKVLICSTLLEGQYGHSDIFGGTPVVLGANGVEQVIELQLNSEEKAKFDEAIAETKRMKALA
Experiment [4] in a line: inhibition of 3D7 malaria parasite growth – strain 3D7 (AID 2306).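 Note: 0% = DMSO wells and 100% = chloroquine plus artemisinin control wells.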 The note with it: P. falciparum 3D7 erythrocytic growth, LDH absorbance, 72 h; at 2 µM; hits give high values.
Experiment [5] concerns the target Calcium-dependent protein kinase 1 (Plasmodium falciparum (isolate 3D7)) (UniProt P62344). Description: PfCDPK1 kinase inhibitors, biochemical, TCAMS library (AID 1159585; cut-off not given, nearly all actives have IC50 up to about 0.98 µM;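 note: inhibitors leave more ATP so luminescence rises with inhibition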). The note with it: recombinant PfCDPK1, Kinase-Glo ATP depletion luminescence.
The target in experiment [6] is Plasmodium falciparum protein kinase 6 (PK6, PF3D7_1337100) (UniProt Q8IDW1). Kind of experiment: PfPK6 kinase inhibitors, biochemical, TCAMS library (AID 1159586). Particulars: recombinant PfPK6, Kinase-Glo ATP depletion luminescence. (In general: Kinase-Glo reads ATP consumption through a luciferase reaction.)
Plasmodium falciparum protein kinase 6 (PK6, PF3D7_1337100), sequence (Q8IDW1 1-305): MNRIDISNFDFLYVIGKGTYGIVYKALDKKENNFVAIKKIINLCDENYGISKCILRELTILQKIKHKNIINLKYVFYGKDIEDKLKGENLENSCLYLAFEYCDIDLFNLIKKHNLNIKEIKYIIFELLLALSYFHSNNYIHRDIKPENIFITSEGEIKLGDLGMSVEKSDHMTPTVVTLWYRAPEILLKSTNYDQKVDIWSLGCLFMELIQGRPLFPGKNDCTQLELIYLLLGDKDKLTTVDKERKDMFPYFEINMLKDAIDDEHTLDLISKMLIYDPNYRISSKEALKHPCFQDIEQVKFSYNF
The target of experiment [7] is Protein kinase 7 (PK7), Plasmodium falciparum 3D7 (PF3D7_0213400) (UniProt Q7YTF7). Kind of experiment: inhibition of Plasmodium PK7 catalytic activity – biochemical, TCAMS antimalarial set, Kinase-Glo luminescence (AID 1159587). The note with it: recombinant PfPK7, Kinase-Glo ATP depletion luminescence.
Protein kinase 7 (PK7), Plasmodium falciparum 3D7 (PF3D7_0213400), sequence (Q7YTF7 1-343): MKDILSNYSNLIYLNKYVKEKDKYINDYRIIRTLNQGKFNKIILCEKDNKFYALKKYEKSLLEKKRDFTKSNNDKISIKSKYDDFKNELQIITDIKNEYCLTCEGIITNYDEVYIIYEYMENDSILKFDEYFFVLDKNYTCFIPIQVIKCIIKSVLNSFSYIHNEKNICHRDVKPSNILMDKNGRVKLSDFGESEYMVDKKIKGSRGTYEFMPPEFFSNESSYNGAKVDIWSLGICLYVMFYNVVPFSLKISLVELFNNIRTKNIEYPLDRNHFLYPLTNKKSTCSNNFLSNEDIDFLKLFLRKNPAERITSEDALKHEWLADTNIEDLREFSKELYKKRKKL
Experiment [8] has as its target Calcium-dependent protein kinase 4 (Plasmodium falciparum (isolate 3D7)) (UniProt Q8IBS5). Description: PfCDPK4 kinase inhibitors, biochemical, TCAMS library (AID 1159588; cut-off not given, nearly all actives have IC50 up to about 0.91 µM). Particulars: recombinant PfCDPK4, Kinase-Glo ATP depletion luminescence.

Calcium-dependent protein kinase 1 (Plasmodium falciparum (isolate 3D7)), sequence (P62344 whole entry, looked up): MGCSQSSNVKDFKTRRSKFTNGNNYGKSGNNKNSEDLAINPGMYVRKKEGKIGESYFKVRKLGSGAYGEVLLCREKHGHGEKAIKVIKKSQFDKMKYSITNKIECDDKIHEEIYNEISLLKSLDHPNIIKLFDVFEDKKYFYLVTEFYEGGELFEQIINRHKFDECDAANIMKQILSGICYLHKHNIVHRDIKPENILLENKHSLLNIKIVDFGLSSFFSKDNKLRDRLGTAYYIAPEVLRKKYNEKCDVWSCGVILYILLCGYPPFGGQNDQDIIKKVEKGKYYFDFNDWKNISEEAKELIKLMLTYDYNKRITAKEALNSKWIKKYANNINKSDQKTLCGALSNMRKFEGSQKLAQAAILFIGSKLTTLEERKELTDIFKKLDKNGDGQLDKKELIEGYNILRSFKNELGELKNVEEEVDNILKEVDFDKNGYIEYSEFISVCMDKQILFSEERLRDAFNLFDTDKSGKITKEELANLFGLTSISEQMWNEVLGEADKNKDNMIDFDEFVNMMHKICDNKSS
Calcium-dependent protein kinase 4 (Plasmodium falciparum (isolate 3D7)), sequence (Q8IBS5 whole entry, looked up): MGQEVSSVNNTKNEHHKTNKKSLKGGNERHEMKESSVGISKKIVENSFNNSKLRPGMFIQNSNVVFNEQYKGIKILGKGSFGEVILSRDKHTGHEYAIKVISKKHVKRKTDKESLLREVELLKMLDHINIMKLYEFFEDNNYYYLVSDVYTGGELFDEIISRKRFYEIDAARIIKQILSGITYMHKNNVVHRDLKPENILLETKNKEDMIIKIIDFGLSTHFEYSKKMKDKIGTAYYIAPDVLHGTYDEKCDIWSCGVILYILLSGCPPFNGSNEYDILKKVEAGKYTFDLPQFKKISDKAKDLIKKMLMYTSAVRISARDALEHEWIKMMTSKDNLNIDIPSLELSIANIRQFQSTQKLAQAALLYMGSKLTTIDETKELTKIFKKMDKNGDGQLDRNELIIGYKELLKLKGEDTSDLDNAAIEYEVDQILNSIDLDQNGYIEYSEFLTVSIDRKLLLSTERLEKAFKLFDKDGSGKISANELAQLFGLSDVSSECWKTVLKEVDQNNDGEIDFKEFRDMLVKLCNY

As a reminder, the inhibition is the relative decrease from the control value, in per cent. Regarding `Nc1nc(N)c2c(ccc3c2ccn3C2C=CCCC2)n1` (stereo not given), the growth inhibition is 65% (active) in experiment [1] and 94% (active) in experiment [4]. Also, the inhibition in experiment [2] was 68% (active); in experiment [3] it was -2%. Besides, the outcome in experiment [5], in experiment [6], in experiment [7] and in experiment [8] was inactive.

Take `Cc1noc(C)c1-c1ccc2c(Nc3ccccc3C(C)(C)C)c(C(=O)NCc3ccc(C(F)(F)F)cc3)cnc2c1`: the growth inhibition in experiment [1] was 50% (active); in experiment [4] it was 99% (active). The figures for the inhibition in experiment [2] and in experiment [3] were 30% and 0%, respectively. In addition, the outcome in experiment [5], in experiment [6], in experiment [7] and in experiment [8] was inactive.

For the compound `COc1c(C2CCN(CCCCNC(=O)c3ccc(-c4ccc(C#N)cc4)cc3)CC2)ccc2c1C(C)(C)CCC2(C)C`, the growth inhibition in experiment [1] is 86% (active); in experiment [4], 102% (active). Further, the inhibition was 98% (active) in experiment [2] and -1% in experiment [3]. Also, the outcome in experiment [5], in experiment [6], in experiment [7] and in experiment [8] was inactive.

In the case of `CC(C)(C)c1ccc(NC(=O)c2ccc(CN3CCCN(CC4CCCCC4)CC3)cc2)cc1`, the growth inhibition in experiment [1] is 64% (active); in experiment [4] it was 99% (active). Moreover, the figures for the inhibition in experiment [2] and in experiment [3] were 54% (active) and -1%, respectively. Moreover, the outcome in experiment [5], in experiment [6], in experiment [7] and in experiment [8] was inactive.

Take `COc1ccc(OCCn2cc(C(=O)c3ccco3)c3ccccc32)cc1`: the growth inhibition was 61% (active) in experiment [1] and 98% (active) in experiment [4]. Also, the inhibition in experiment [2] was 17%; in experiment [3], -1%. Moreover, the outcome in experiment [5], in experiment [6], in experiment [7] and in experiment [8] was inactive.

As for `COc1ccccc1N1CCN(CCCCNC(=O)c2ccc(NC(=O)c3ccc(C(F)(F)F)cc3)cc2)CC1`, the growth inhibition is 37% in experiment [1] and 100% (active) in experiment [4]. The inhibition is 25% in experiment [2] and 0% in experiment [3]. The result in experiment [5], in experiment [6], in experiment [7] and in experiment [8] was inactive.

`CCN1CCN(C(=O)NC(C(=O)N(C)Cc2ccc(-c3ccc(C(F)(F)F)cc3)cc2)c2cccs2)C(=O)C1=O` (stereo not given): the figures for the growth inhibition in experiment [1] and in experiment [4] were 95% (active) and 99% (active), respectively. The results for the inhibition in experiment [2] and in experiment [3] were -5% and -1%, respectively. Also, the outcome in experiment [5], in experiment [6], in experiment [7] and in experiment [8] was inactive.

Take `CN(C)Cc1cccc(-c2ccc3ccnc(N)c3c2)c1`: the figures for the growth inhibition in experiment [1] and in experiment [4] were 74% (active) and 99% (active), respectively. Besides, the inhibition is 21% in experiment [2] and 3% in experiment [3]. Moreover, the result in experiment [5], in experiment [6], in experiment [7] and in experiment [8] was inactive.

Regarding `C=CCOC(=O)N1CCC(CNCc2cccc(-c3ccc(-c4nc5c(C)cccc5[nH]4)cc3)c2)C1` (stereo not given), the growth inhibition in experiment [1] was 82% (active); in experiment [4], 103% (active). The figures for the inhibition in experiment [2] and in experiment [3] were 24% and 1%, respectively. Further, the result in experiment [5], in experiment [6], in experiment [7] and in experiment [8] was inactive.

With `c1ccc2c(c1)CN(Cc1cc3ccccc3[nH]1)CC1(CCN(Cc3c[nH]c4cnccc34)CC1)O2`, the growth inhibition was 62% (active) in experiment [1] and 101% (active) in experiment [4]. For the same compound, the inhibition is 27% in experiment [2] and -3% in experiment [3]. Also, the outcome in experiment [5], in experiment [6], in experiment [7] and in experiment [8] was inactive.

On to `O=C(Nc1ccc(C(=O)Oc2cccc3ccccc23)cc1)N[C@@H](Cc1ccc(O)cc1)C(=O)NC1CCN(Cc2ccc(O)cc2)C1` (stereo not given in full), for which the values for the growth inhibition in experiment [1] and in experiment [4] were -5% and 87% (active), respectively. Further, the figures for the inhibition in experiment [2] and in experiment [3] were -1% and 1%, respectively. Besides, the outcome in experiment [5], in experiment [6], in experiment [7] and in experiment [8] was inactive.

Take `Cc1cccc2[nH]c(-c3cccc(-c4ccc(NC(=O)Nc5ccc6c(c5)OCO6)cc4)c3)nc12`: the growth inhibition in experiment [1] is 86% (active); in experiment [4], 101% (active). For the same compound, the inhibition in experiment [2] was 80% (active); in experiment [3], -3%. The outcome in experiment [5], in experiment [6], in experiment [7] and in experiment [8] was inactive.

As for `O=C(Nc1ccc(-c2cccc(-c3nc4ccccc4[nH]3)c2)cc1)Nc1ccc2c(c1)OCO2`, the growth inhibition was 65% (active) in experiment [1] and 102% (active) in experiment [4]. Further, the results for the inhibition in experiment [2] and in experiment [3] were 55% (active) and 0%, respectively. The result in experiment [5], in experiment [6], in experiment [7] and in experiment [8] was inactive.

Regarding `CC(C)C1C(O)=C(c2ccc3ccccc3c2)C(=O)N1Cc1ccsc1` (stereo not given), the growth inhibition in experiment [1] was 82% (active); in experiment [4], 88% (active). Also, the inhibition in experiment [2] was 11%; in experiment [3] it was 3%. For the same compound, the result in experiment [5], in experiment [6], in experiment [7] and in experiment [8] was inactive.

For the compound `CC(=O)c1ccc2c(c1)[C@H](NC(=O)c1cccc(Cl)c1Cl)[C@@H](CO)C(C)(C)O2`, the results for the growth inhibition in experiment [1] and in experiment [4] were 44% and 99% (active), respectively. Further, the inhibition is 5% in experiment [2] and 4% in experiment [3]. The outcome in experiment [5], in experiment [6], in experiment [7] and in experiment [8] was inactive.

In the case of `COc1cccc(Nc2nc(N)c3ccccc3n2)c1`, the growth inhibition in experiment [1] was 47%; in experiment [4], 88% (active). For the same compound, the inhibition in experiment [2] is 18%; in experiment [3], -2%. The outcome in experiment [5], in experiment [6], in experiment [7] and in experiment [8] was inactive.

`O=C(NCc1cccc(C(F)(F)F)c1)c1ccc(CNC(=O)c2ccc(O)c(-c3ccc(Cl)c(Cl)c3)c2)cc1`: the growth inhibition is 15% in experiment [1] and 92% (active) in experiment [4]. Also, the inhibition in experiment [2] is 7%; in experiment [3], 2%. The result in experiment [5], in experiment [6], in experiment [7] and in experiment [8] was inactive.

As to `CCN(CC)CCNC(=O)c1ccc(NC(=O)c2cc3c(C)nn(-c4ccc(Cl)cc4)c3s2)cc1`, the growth inhibition was 78% (active) in experiment [1] and 95% (active) in experiment [4]. In addition, the inhibition in experiment [2] was 24%; in experiment [3], -2%. Besides, the outcome in experiment [5], in experiment [6], in experiment [7] and in experiment [8] was inactive.

On to `CC(C)(C)c1ccc2nccc(Nc3cccc(O)c3)c2c1`, for which the growth inhibition was 100% (active) in experiment [1] and 99% (active) in experiment [4]. Further, the inhibition in experiment [2] was 8%; in experiment [3] it was 0%. In addition, the result in experiment [5], in experiment [6], in experiment [7] and in experiment [8] was inactive.

With `O=C(c1ccc(-c2ccccn2)s1)N1CCc2cc3nccc(N4CCN5CCC[C@H]5C4)c3cc21`, the growth inhibition was 49% in experiment [1] and 96% (active) in experiment [4]. Moreover, the figures for the inhibition in experiment [2] and in experiment [3] were -15% and -4%, respectively. The result in experiment [5], in experiment [6], in experiment [7] and in experiment [8] was inactive.
